Measured values taken from PubChem BioAssay AID686979 (National Center for Advancing Translational Sciences (NCATS), 2013).
The campaign covered roughly 420,000 compounds. About 50,000 (12%) were called active. Not shown: some 26% with an inconclusive outcome. Calls come from the whole dose curve; as a rule, active = well fitted inhibition curve with a large enough effect; inconclusive = small, poorly fitted or top-dose-only effect; inactive = flat fitted curve, though single readings scatter. Shown is part of a subset that was picked to be rich in actives. Entries that show only a call come without a potency. Where a SMILES comes first, the peptide text is derived from it. [ ]: non-standard residue; d: D form. ξ: configuration not given here. ξM = CSCCC(N)C(=O)O

assay: qHTS for Inhibitors of human tyrosyl-DNA phosphodiesterase 1 (TDP1): qHTS in cells in presence of CPT; settings: chicken DT40 Tdp1-/-;hTDP1 cells + 20 nM CPT, ATP luminescence, 48 h; series mostly up to 46.2 µM; note: nearly all actives have a fitted effect of over 55% in size
Outline: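 Chicken DT40 Tdp1-/- cells stably complemented with human TDP1 were seeded at 400 cells/well in medium containing 20 nM camptothecin, exposed to pin-transferred compounds, and grown at 37 °C for at least 48 hr. Viability was read as ATP luminescence.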
Potency is the fitted concentration of half-maximal effect.

| SMILES | Potency |
| --- | --- |
| CCCc1nn2c(=O)cc(CSCC(=O)Nc3cccc(C)c3)nc2s1 | inactive |
| N#C/C(=C\c1ccccc1F)c1nc2ccccc2c(=O)[nH]1 | inactive |
| COc1ccccc1N(CC(=O)NC1CCCC1)C(=O)C1(C)CC(=O)N=C2C=CC(C)=CN21 (stereo unspecified) | inactive |
| CCn1cc(C(=O)NC2CCCCCC2)c(=O)c2cc(S(=O)(=O)N3CCCCC3)ccc21 | 29.1 µM (active) |
| Cc1oc2c(F)c(F)c(F)c(F)c2c1S(=O)(=O)Nc1cccc(C(F)(F)F)c1 | 11.6 µM (active) |
| Cc1[nH]c(=O)c(C(=O)/C=C/c2ccccc2)c2c1CCCC2 | 5.8 µM (active) |
| COc1cccc(C(=O)Nc2ccc(NC(=O)c3ccco3)cn2)c1 | inactive |
| COc1ccc(CCNC(=O)CN2C(=O)COc3ccc(S(=O)(=O)N4CCCC4)cc32)cc1OC | inactive |
| N#C/C(=C(/O)COc1cccc2ccccc12)c1nc2ccccc2[nH]1 | inactive |
| Clc1cccc(Cl)c1Cn1nnc(-c2cccs2)n1 | inactive |
| CSc1ncccc1C(=O)NCc1ccccc1Cl | inactive |
| Cc1nnc(SC(C(=O)c2ccccc2)c2ccccc2)[nH]c1=O (stereo unspecified) | inactive |
| COC(=O)CNC(=O)C(CCSC)NC(C)=O (stereo unspecified) (Ac-[ξM]-Gly-OMe) | inactive |
| O=C(NNC(=O)c1cnccc1C(F)(F)F)c1ccc(Cl)cc1 | inactive |
| CC(=O)Nc1cccc(-c2nc3ccccc3s2)c1C | inactive |
| CCCCCOc1ccc(/C=C/C(=O)NCCc2nc3ccccc3[nH]2)cc1OC | 16.4 µM (active) |
| COc1cc(NC(=O)C2=CC(c3ccco3)=NS(=O)(=O)N2C)cc(OC)c1OC | inactive |
| COC(=O)c1cc(C(=O)CSc2nc(C)cc(C)n2)ccc1O | inactive |
| COc1cccc(Nc2ncccc2C(=O)O)c1 | inactive |
| CCCCNC(=O)N(O)C1N(/N=C/c2ccc(N(C)C)cc2)C(=S)SC1(C)C (stereo unspecified) | inactive |
| O=C(CSc1nc(=O)n(Cc2cccnc2)c2c1CCC2)Nc1ccc(F)cc1F | inactive |
| Cc1ccc(C(=O)NNc2ncnc3ccccc23)cc1 | inactive |

| SMILES | Potency |
| --- | --- |
| COc1ccc(-c2nn3c(-c4ccc(OC)cc4)nnc3c3ccccc23)cc1 | inactive |
| CSc1ncc(C(=O)NCCCc2ccccc2)c(C)n1 | inactive |
| Cn1c(C(=O)O)ccc1S(=O)(=O)N(Cc1ccccc1)Cc1ccccc1 | inactive |
| Cc1cccc(CSc2nc3ccncc3n2Cc2ccc(C(=O)O)cc2)c1 | inactive |
| CCCCN=C1C([N+](=O)[O-])=CC=C2C1=NC1(CCCCC1)N2O | inactive |
| Cc1cccc(-n2ncc(C(=O)N3CCN(c4ccc(Cl)cc4)CC3)c2C2CCN(C(=O)OC(C)(C)C)CC2)c1 | 14.6 µM (active) |
| O=C(c1ccc(Cl)nc1)N1CCN(S(=O)(=O)c2ccc3c(c2)OCCO3)CC1 | inactive |
| CCOc1ccc2[nH]c3nc(SCC(=O)NC4CCCC4)nnc3c2c1 | 5.17 µM (active) |
| CCC(=O)c1ccc(OC(=O)/C=C/c2cc(OC)c(OC)c(OC)c2)cc1 | inactive |
| CC(=O)NC(=S)Nc1ccc(NC(=O)c2cccnc2)cc1 | inactive |
| CCc1ccccc1OCCSc1nc(-c2cccs2)nc2cc(=O)[nH]n12 | inactive |
| COc1cc2ccccc2cc1C(=O)Nc1ccc(NC(=O)c2cccs2)cc1 | 20.6 µM (active) |
| CC(=O)N1CCC2(CCCN(Cc3ccccc3)C2)CC1 | inactive |
| Cc1cc(NC(=O)CSc2nc3ccccc3n2CC(C)C)no1 | inactive |
| CC(C)c1ccc(Cn2c(COc3ccccc3)nc3ccccc32)cc1 | 18.4 µM (active) |
| CCOC(=O)C(Cc1ccccc1)NC(=O)CCc1c(C)nc2c(c(C)nn2-c2ccc(C)c(C)c2)c1C (stereo unspecified) | inactive |
| COc1cc(OC)cc(C(=O)NC2CCN(C(=O)N3c4ccccc4Sc4ccccc43)CC2)c1 | 29.1 µM (active) |
| CNC(=O)C(NC(=O)c1ccccc1)=C(C)C | inactive |
| CC(=O)NCCn1c(SCC(=O)Nc2ccc(C)cc2)nc2ccccc2c1=O | inactive |
| COc1ccc(-n2c(Cc3cccn3C)nnc2SCC(=O)Nc2cc(C)cc(C)c2)cc1 | inactive |
| COc1cccc(OCc2nnc3n2N=C(c2ccccc2)C(CC(=O)O)S3)c1 (stereo unspecified) | inactive |
| O=c1c(/C=N/O)coc2ccc(Cl)cc12 | inactive |

| SMILES | Potency |
| --- | --- |
| COc1ccc(CCNC(=O)C(=O)NCC2OCCN2S(=O)(=O)c2ccc(OC)c(C)c2)cc1 (stereo unspecified) | 18.4 µM (active) |
| CCOc1ccc(-c2nnn(CC(=O)N3CCN(c4ccc(OC)cc4)CC3)n2)cc1OCC | inactive |
| CCCc1cc(=O)n2[nH]c(C)c(-c3ccc(Cl)cc3)c2n1 | 20.6 µM (active) |
| O=C(Cn1nnc(-c2ccccc2)n1)NCc1ccc2c(c1)OCO2 | inactive |
| CCCC(C)NC(=O)C1CCN(C(=O)C2CC(=O)N(c3ccc(C)cc3)C2)CC1 (stereo unspecified) | inactive |
| CN(C(=O)c1cccc(OC2CCN(S(=O)(=O)N(C)C)CC2)c1)C1CCOC1 (stereo unspecified) | inactive |
| O=C(CN1CCC(O)(c2cccc(C(F)(F)F)c2)CC1)NCCc1ccccc1 | inactive |
| O=C(CSc1nnc(-c2c[nH]c3ccccc23)o1)c1ccccc1 | inactive |
| COC(=O)c1scc(C)c1NC(=O)CSc1ccc(Cl)cc1 | inactive |
| COc1cccc(C(=O)NCCSc2ccc(Br)cc2)c1 | inactive |
| Cc1cccc(NC(=S)NCCc2ccc(Cl)cc2)c1C | 18.4 µM (active) |
| Nc1nc(Nc2ccccc2)nc(NCCO)c1[N+](=O)[O-] | inactive |
| COc1ccc(Cl)cc1N(CC(=O)N1CCCCC1)S(C)(=O)=O | inactive |
| N#Cc1ccc(OCC(=O)Nc2nc(-c3ccccn3)cs2)cc1 | 1.64 µM (active) |
| Cn1c(=O)[nH]c(=O)c2c1nc(NCCc1ccccc1)n2Cc1ccc(F)cc1 | 23.1 µM (active) |
| CC1CN(Cc2ccccc2)C(=S)NC1=O (stereo unspecified) | inactive |
| CCC(C(=O)Nc1cccc(-c2nc3cccnc3s2)c1C)c1ccccc1 (stereo unspecified) | 20.6 µM (active) |
| COc1ccc(CNC(=O)CCCn2nc(C)c([N+](=O)[O-])c2C)cc1 | inactive |
| CN(/N=C/c1ccccc1)C(=S)c1ccccc1 | inactive |
| CCOC(=O)Cn1c(-c2cccnc2Cl)nc2ccccc21 | inactive |
| CCC(C)(C)NC(=O)CN(C(=O)C(=O)Nc1ccc2c(c1)OCCO2)C(C)(C)CC | inactive |
| Cc1noc(C)c1C(=O)OC(C)C(=O)Nc1ccc2c(c1)OCO2 (stereo unspecified) | inactive |

| SMILES | Potency |
| --- | --- |
| CCN(CC)S(=O)(=O)c1cccc(-c2n[nH]c(=S)n2/N=C/c2ccc(C(=O)OC)cc2)c1 | inactive |
| O[C@@H]1C[C@H](c2ccccc2)N(Cc2cccs2)C[C@H]1n1cc(C2CC2)nn1 | inactive |
| CC1(C)S[C@@H]2[C@H](N=CN3CCCCCC3)C(=O)N2[C@H]1C(=O)O | inactive |
| CCOC(=O)c1cnc(SCC(=O)Nc2ccccc2C(=O)OC)nc1N | 16.4 µM (active) |
| COCCCN1C(=O)C(CC(=O)NCc2cccs2)CC(C(=O)N2CCOCC2)=C1C (stereo unspecified) | inactive |
| CCCC1C(=O)N2C(N(C)C)=Nc3ccc(C)cc3N2C1=O (stereo unspecified) | inactive |
| Cc1cc(C)nc(NS(=O)(=O)c2ccc(N3C(=O)C4CCCCC4C3=O)cc2)n1 (stereo unspecified) | inactive |
| COc1ccccc1OCCNC(=O)CCNC(=O)c1ccccc1Cl | inactive |
| CC1(C)CC(=O)C2=C(C1)Nc1cc(C(=O)c3ccccc3)ccc1NC2c1ccccn1 (stereo unspecified) | inactive |
| COc1ccc(CN(CC(=O)NC2CCCC2)C(=O)CCC(=O)Nc2cc(C)on2)cc1 | inactive |
| COc1ccccc1NC(=O)CCN1CCN(c2ccc(Cl)cc2)CC1 | 14.6 µM (active) |
| Cc1ccc(NC(=O)C2CCCN2C(=O)OCc2ccccc2)cc1C (stereo unspecified) | inactive |
| CC(C)(C)C1C/C(=C/c2ccco2)C(=O)/C(=C/c2ccco2)C1 (stereo unspecified) | 23.1 µM (active) |
| CC(C)c1cc(C(=O)N/N=C/c2ccoc2)c(O)c(C(C)C)c1 | inactive |
| COC(=O)CNC(=O)c1ccccc1[N+](=O)[O-] | inactive |
| COc1ccc(CCNc2ncnc3nc[nH]c23)cc1OC | 18.4 µM (active) |
| Cc1ccc(S(=O)(=O)NCCC(=O)NCc2ccc(Cl)cc2)cc1C | inactive |
| CCN(C(=O)Cn1c(=O)nc(-c2ccccc2)c2cc(Cl)ccc21)c1cccc(C)c1 | inactive |
| CC(Sc1nnc(-c2cccs2)n1C1CC1)C(=O)NCC1CCCO1 (stereo unspecified) | inactive |
| O=C(Nc1nncs1)c1cccc(S(=O)(=O)N2CCCCC2)c1 | inactive |
| COc1ccc(C(CC(=O)N2CCN(c3ccccc3)CC2)c2c(O)cc(OC)cc2OC)cc1 (stereo unspecified) | inactive |
| COC(=O)c1sccc1NC(=O)c1ccc(Cl)cc1 | inactive |

| SMILES | Potency |
| --- | --- |
| CCc1nc2ccccc2c(C(=O)NCc2ccc(OC)cc2)c1C | inactive |
| COc1ccc(C2C3=C(CCCC3=O)N(CC(=O)O)C3=C2C(=O)CCC3)cc1 | inactive |
| Cc1ccc(CSCC(=O)N(C)CC(=O)Nc2cccc(F)c2)cc1 | inactive |
| CCC(C(=O)NC1CCCC1)N(C(=O)Cn1nnc(-c2ccc(C)o2)n1)c1ccc(OC)c(OC)c1 (stereo unspecified) | inactive |
| CC1=CC=CC2=N/C(=N\S(=O)(=O)c3ccc(F)cc3F)c3ccccc3CN12 | inactive |
| Cc1ccc(NC(=O)C(c2ccccc2)N2CCN(C(=O)c3ccco3)CC2)cc1 (stereo unspecified) | inactive |
| O=C(O)c1ccccc1-c1ccccc1C(=O)NCCc1ccccc1 | inactive |
| CC(=O)N1CCN(C(=O)c2cccc(S(=O)(=O)Nc3ccc(C)cc3)c2)CC1 | inactive |
| Cc1cc2c(cc1C)C(c1cccc(OC(C)C)c1)CC(=O)N2 (stereo unspecified) | 16.4 µM (active) |
| O=C(c1cc(COc2cccc(C(F)(F)F)c2)on1)N1CCSCC1 | inactive |
| COC(=O)c1scc(S(=O)(=O)C(C)(C)C)c1-n1cccc1 | inactive |
| Cc1cccc(N2CCN(C(=O)COCc3cc(-c4ccc5c(c4)OCO5)on3)CC2)c1C | inactive |
| O=C1C(c2[nH]c3ccccc3c2O)=Nc2ccccc21 | inactive |
| Cc1ccc(C)c(S(=O)(=O)n2cnc3ccccc32)c1 | inactive |
| CCc1ccccc1NC1c2ccccc2C(=O)N1c1cccnc1 (stereo unspecified) | inactive |
| c1ccc2c(c1)CSc1sccc1C2=C1CCNCC1 | 20.6 µM (active) |
| CC(C)Cc1oc(C(=O)O)cc1CN | inactive |
| N=C1C(c2nc3ccccc3s2)=C(O)CN1NC(=O)c1ccc([N+](=O)[O-])cc1 | 20.6 µM (active) |
